The values that follow come from PubChem BioAssay (NCI).

SMILES strings stand for the structures. About 83,000 compounds went through this panel and 20% of them were active in at least one assay; those are over-represented in the sample as a whole.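 Step 1: grow cells in 96-well plates. Step 2: add test compound at a single concentration. Step 3: incubate 48 h. Step 4: record percent growth.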 Values without a mark were called inactive. The source made the active and inactive calls. The calls were made as follows: active = growth percent below 10; inactive = the rest.

The test deals with HL-60(TB) leukemia. The test is described as follows: NCI-60 one-dose screen, 48 h (100 = growth as untreated, 0 = no growth, -100 = all killed). To be noted: 10 µM unless noted.
Turning to `CC1(C)[C@H](O)CC[C@]2(C)[C@@H]1CC[C@@]13C[C@@H](CC[C@H]12)[C@@](O)(CO)C3`, the growth was 106%.

Take `O=C(CCCCCCCCC(=O)N/N=C\c1ccccc1O)N/N=C\c1ccccc1O`: the growth was 14.8%. Regarding `C[C@@H]1CCCCCCCCC[C@H](O)C(=O)C[C@@H](SC[C@@H](O)C(=O)O)C(=O)O1`, the growth was 86.8%. Consider `O=c1cc/c(=N\Nc2ccccc2)c(=O)/c1=N/Nc1ccccc1`, for which the growth is 138%.

Consider `COc1cccc(-c2nc3sccn3c2-c2ccnc(NCCCNS(=O)(=O)c3ccc(F)cc3)c2)c1`, for which the growth was -13.5% (active). Take `CCc1c(Nc2ccccc2C)nc(N)[nH]c1=O`: the growth is 88.9%. For `CC(C)(C)NC(=O)C(OC(=O)c1cccc(Cl)c1)c1ccc(Cl)cc1` (stereo not given), the growth is 103%. As to `O=c1c2cccc(Cl)c2sc2c(NCCCNCCO)nc3ccccc3c12`, the growth is -17.8% (active). `Cc1ccsc1/C=C/C1=NCCCN1C`: the growth is 126%. With `CC(C)c1ccc(C(=O)Nc2sc3c(c2C(N)=O)CCC(=O)C3)cc1` the figure was -11.5% (active); with `C[C@@H]1CC[C@@H]2[C@@H]1[C@H](OC(=O)/C=C/c1ccccc1)[C@]1(C3CCCCC3)C[C@@H](NC(=O)CO)[C@@]2(C)O1`, 104%; with `COc1ccc(OC)c(/C=C2\Oc3cc(O)ccc3C2=O)c1`, 95.7%. For `Cc1cc2nc(CS)[nH]c2cc1C`, the growth was 80.1%. For `CCS(=O)(=O)OCCO[C@H]1Cc2cc3ccc(=O)oc3cc2OC1(C)C`, the growth was 106%.

In the case of `CCCC(=O)OCC1OC(n2cnc3c(=S)nc[nH]c32)C(OC(=O)CCC)C1OC(=O)CCC` (stereo not given), the growth is 32.1%.

As to `O=C(Nc1cccc(-n2cc(-c3ccncc3)c(-c3cc(O)cc(Cl)c3)n2)c1)Nc1ccc(Cl)c(C(F)(F)F)c1`, the growth is -26.9% (active). Regarding `Clc1ccc(Sc2nc(NC3CC3)nc(Sc3ccc(Cl)cc3)n2)cc1`, the growth was 60.9%. Regarding `CC1OC(n2c3ccccc3c3c4c(c5c6ccccc6[nH]c5c32)C(=O)N(CCN[C@H]2CCC[C@@H]2N)C4=O)CC(O)C1O` (stereo not given in full), the growth is 54.3%. Then `O=C(C(Br)C(Br)c1ccccc1)C(Br)C(Br)c1ccccc1` (stereo not given), with -49.7% (active); and `Fc1cccc(-c2nc(-c3c[nH]c4ncccc34)cs2)c1`, with 97.2% [100 µM]; and `Nc1c(-c2nc3ccc(Br)cc3c(=O)[nH]2)nnn1-c1ccccc1`, with 103%. Take `Cc1[nH]nc2ccc3nc(-c4ccc5[nH]ncc5c4)c4c(c3c12)CCCC4`: the growth was -15.5% (active). Turning to `O=CC(OC(=O)c1ccccc1)C(OC(=O)c1ccccc1)C(COC(c1ccccc1)(c1ccccc1)c1ccccc1)OC(=O)c1ccccc1` (stereo not given), the growth is -12.3% (active). With `C#C[C@]1(O)CC[C@H]2[C@@H]3CC=C4c5sc(-c6cccc(C)c6)nc5CC[C@]4(C)[C@H]3CC[C@@]21C` the figure was 71.8%; with `CCOC(=O)c1ccc(NC(=O)CSC(N)=O)cc1`, 93.2%.

As for `O=C1C=C(Cl)C(=O)c2ccccc21`, the growth is 57.3%.

Regarding `O=C(Nc1ncc(Cc2ccccc2)s1)c1ccc2c(c1)OCCO2`, the growth is -48.6% (active). As to `Cc1ccc(C2Oc3ccccc3C3CC(c4cccs4)=NN32)cc1` (stereo not given), the growth was 97.4%.

As for `CC1(C)C(=O)/C(=C\c2cccnc2)C[C@]2(C)[C@H]3CC[C@@H]4[C@H]5[C@H](C(=O)/C=C/c6cccnc6)CC[C@]5(C(=O)O)CC[C@@]4(C)[C@]3(C)CC[C@@H]12`, the growth was 0.806% [100 µM] (active). `Cn1cc(C(=O)c2nc(-c3c[nH]c4ccc(F)cc34)no2)c2cc(F)ccc21`: the growth is 70.5%. In the case of `COc1ccc2[nH]c(-c3ccccc3)c(C=C(C#N)C#N)c2c1`, the growth was -49.1% (active). With `CC(C)[C@@]12C[C@@H](OC(=O)COC(=O)c3ccccc3)[C@@](C)(O1)[C@@H]1CC[C@@H](C)[C@H]1[C@@H]2OC(=O)/C=C/c1ccccc1`, the growth was 94.5%. `CC(=O)Nc1ccc(C(=O)/C=C/c2ccccc2)cc1`: the growth was 53.9%. Regarding `CCCCN(Cc1ccc(C(=O)NO)cc1)C(=O)Nc1ccc(OCCCCCCCCCn2cc(CCCCC(=O)N[C@H](C(=O)N3C[C@H](O)C[C@H]3C(=O)NCc3ccc(-c4scnc4C)cc3)C(C)(C)C)nn2)cc1`, the growth is 21.6%.

As to `CCOP1(=O)CC(C)=C(Cl)C(P(=O)(O)O)C1` (stereo not given), the growth is 11.5%. Then `O=Nc1c(-c2cccc([N+](=O)[O-])c2)nc2ncccn12`, with 0.307% (active); and `CN1CCN(CCCNc2nccc(-c3c(-c4ccc(F)c(O)c4)nc4sccn34)n2)S1(=O)=O`, with 78.3%. Regarding `C[C@@H](C(=O)O)c1ccc2c3cc(Cl)ccc3n(Cc3cc(=O)oc4ccc(Cl)cc34)c2c1`, the growth was 89.9%.

For the molecule `COc1ccc2c(c1)O/C(=C\c1ccc([N+](=O)[O-])s1)C2=O`, the growth was 7.46% (active). For the molecule `CC/C=C\C[C@H](O)C/C=C1/C(=O)C(Cl)=C[C@@H]1C/C=C\CCCC(=O)OC`, the growth is -2.33% (active).
